Screening data (PubChem)
An excerpt weighted towards active compounds, which were near 6% of everything screened.
D3 antag = blocks the human D3 dopamine receptor; D3R cells, DiscoveRx beta-arrestin luminescence, antagonist mode; active compounds read low; max response, negative = inhibition, %; actives 2.5% (n = 360,000); in the data active means max response below about -50%; inconclusive means no clear call, values can overlap the other calls; further: on the % scale 0 is the no-effect control and ±100 the full control effect
Target sequence (P35462 whole entry, looked up): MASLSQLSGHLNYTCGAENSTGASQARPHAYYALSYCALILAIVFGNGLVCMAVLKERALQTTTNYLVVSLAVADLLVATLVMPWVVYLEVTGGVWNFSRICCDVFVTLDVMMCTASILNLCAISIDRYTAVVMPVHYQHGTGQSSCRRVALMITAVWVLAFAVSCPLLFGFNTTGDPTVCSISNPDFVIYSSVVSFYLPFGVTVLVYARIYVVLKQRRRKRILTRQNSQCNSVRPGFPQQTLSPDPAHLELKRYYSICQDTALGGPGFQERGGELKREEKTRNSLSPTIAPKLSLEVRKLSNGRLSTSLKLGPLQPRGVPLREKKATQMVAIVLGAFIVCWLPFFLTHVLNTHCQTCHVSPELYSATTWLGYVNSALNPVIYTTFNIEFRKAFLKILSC
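Cells plated overnight at 1500 cells/well, then exposed to library compounds with dopamine controls for 90 minutes at 37 degrees C. DiscoveRx reagent added for 30–60 minutes at room temperature; luminescence read, quantitative HTS format.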
D1 antag = blocks dopamine activation of the human D1 receptor; P21728; HEK293 TREx D1 cells, calcium flux, dopamine EC80; active compounds read low; activity change, negative = inhibition, % at 10 µM; actives 3.2% (n = 360,000); AID 504652; in the data active means activity change below about -30%; further: on the % scale 0 is the no-effect control and ±100 the full control effect
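Kinetic fluorescence of a calcium dye serves as the read-out. D1-expressing Hek293 Trex cells, induced overnight at 30 C, are exposed to compound for 180 s before an EC80 dopamine addition, then read 180 s further.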
DRD3 agonist = D3 dopamine receptor (human) agonism; P35462; D3R DiscoveRx beta-arrestin cells, luminescence, 90 min; max activation, %; actives 0.58% (n = 410,000); in the data active means max activation above about 30%; further: 0% is about no effect
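Agonist-mode cell screen: cells plated at 1500/well and incubated overnight at 37 °C, then exposed to library compounds for 90 min at 37 °C. Detection reagent was added for 30–60 min at room temperature, and luminescence was read.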
D1 ag = human D1 receptor agonism; HEK293 T-REx D1 cells, calcium flux, agonist mode; activation, % at 2 µM; P21728; actives 1% (n = 360,000); in the data active means activation above about 30%; further: 0% is about no effect
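Tetracycline-induced HEK293 TREx D1 cells, force-coupled to calcium signalling, were dye-loaded with a no-wash calcium kit. Compound was pin-added after a 10 s baseline. Fluorescence was read kinetically at 1 cycle/s for 180 s, with calcium rises flagged as agonism.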
D1 potentiator = human D1 dopamine receptor positive modulation; potentiation, % at 10 µM; AID 504651; HEK293 TREx D1 cells, calcium flux, dopamine EC20 potentiation; P21728; actives 0.036% (n = 360,000); in the data active means potentiation above about 30%; further: 0% is about no effect
Numbers without * were called inactive; ? = inconclusive; / = no result given; ! = not active in a repeat.

SMILES | D3 antag | D1 antag | DRD3 agonist | D1 ag | D1 potentiator
CC(C)(c1ccccc1)c1ccc(OCCCN2CCNCC2)cc1 | -10 | 6 | -5 | 59* | -4
CCOC(=O)c1c(S(=O)(=O)N2CCCC(C(=O)Nc3cc(C)ccn3)C2)c(C)n(C)c1C (centres undefined) | / | -33* | -11 | 1 | -2
Cn1c(=O)c2cc(C(=O)N3CCN(c4ccc(Cl)cc4)CC3)sc2c2ccccc21 | / | -1 | 11 | 2 | 2
Cc1ncc(CO)c(/C=N/Nc2ccc(C(F)(F)F)cn2)c1O | -74* | 4 | -23 | 4 | 2
CNC(=O)COC(=O)c1ccccc1C(=O)c1ccc(Cl)c([N+](=O)[O-])c1 | -61* | -13 | 0 | 1 | -5
CS(=O)(=O)N1CCc2cc(C(=O)N3CCN(c4ccc(F)cc4)CC3)ccc21 | -3 | 1 | -1 | -1 | 10
CC1(C(=O)NCc2ccco2)Cc2c(-c3ccccc3)ccnc2O1 (centres undefined) | -58* | / | -7 | / | /
CN(CCCOc1ccccc1Br)Cc1ccccc1 | -98* | -13 | -17 | 4 | -19
COc1ccccc1Cc1nc2ccccc2nc1SCC(=O)Nc1cccc(Cl)c1C | / | -20 | -14 | 2 | -1
Cc1ccc2onc(CC(=O)Nc3cc(F)ccc3F)c2c1 | / | -81* | 2 | -1 | -3
COC(=O)CN(c1ccccc1)S(=O)(=O)c1ccc(F)cc1 | -21 | 2 | 0 | 1 | -6
CCCSc1ncc(Cl)c(C(=O)Nc2nc3ccc(C)cc3s2)n1 | / | 0 | 3 | 3 | 0
Clc1ccccc1OCCCCN1CCNCC1 | ? | -2 | -13 | 2 | -3
Cc1nonc1C(=O)N/N=C/c1cccc(O)c1 | -2 | -43* | 5 | 2 | -6
CCOC(=O)c1cn(-c2ccc([N+](=O)[O-])cc2)c2cc(Cl)c([N+](=O)[O-])cc2c1=O | 7 | -42* | -6 | 2 | -4
CCOc1cc(-c2ccc(OC(=O)c3ccccc3F)cc2)cc(=O)c2c(C)oc(C)c12 | / | -3 | -11 | 2 | 1
CCC1Nc2ncnc(N3CCN(c4ccccc4)CC3)c2N(Cc2ccccc2)C1=O (centres undefined) | -142* | / | -60 | / | /
Oc1ccc(Br)cc1C=Nc1ccc2c3c(cccc13)CC2 | -54* | 1 | -6 | 5 | -1
COc1ccc(Cl)cc1NC(=O)Cn1c2ncccc2c(=O)n1-c1ccc(C)c(C)c1 | / | 20 | 10 | 1 | -2
CCOc1cc(C(=O)Nc2ccc(S(=O)(=O)Nc3cc(C)on3)cc2)cc(OCC)c1OCC | 12 | 32 | 3 | 2 | -2
COc1ccc(S(=O)(=O)n2cccc2)cc1OC | -1 | -35* | -3 | 2 | -6
Cc1cccc(NC(=O)CCS(=O)(=O)c2cc(Br)cc3c2N(C(=O)C2CC2)CC3)c1 | / | 1 | -8 | 1 | -3
CC(C)NC(=O)c1sc(=S)n2c1[nH]c(=O)c1ccc(C(=O)NCCc3ccc(Cl)cc3)cc12 | 15 | -59* | 11 | 3 | -11
CC1CCN(C2=NC(=O)/C(=C/c3cccc(O)c3)S2)CC1 | -85* | -19 | -37 | 0 | 2
OCCCCNCc1ccc(OCc2ccc(Cl)cc2)cc1 | -18 | -51* | -14 | 26 | -5
SMILES | D3 antag | D1 antag | DRD3 agonist | D1 ag | D1 potentiator
Oc1c(Br)cc(Br)cc1/C=N/Nc1ccc(Cl)nn1 | -68* | -7 | -17 | 4 | 6
Cn1nc(C(F)(F)F)cc1C(=O)NC1CCCCCC1 | 32 | -12 | 40* | -1 | -1
COc1ccc(C(=O)Nc2n[nH]c(-c3ccncc3)n2)cc1 | 17 | -47* | -16 | 4 | -3
O=C(Nc1ccc(Cl)cc1)c1ccc2c(=O)n3c(nc2c1)CCCCC3 | 23 | -59* | 3 | 12 | -16
Cc1nn(C)c(C(=O)NC(=S)Nc2ccccc2Br)c1Cl | 14 | -4 | 3 | 2 | 8
NC(=Nc1ccccc1)Nc1ccccc1 | 27 | -26 | 2 | 90* | -1
CCn1nc(-c2ccccc2)c(-c2ccccc2)c(C(=O)Nc2nc(C)c(C(=O)N(C)C)s2)c1=O | / | -4 | 4 | 3 | 2
Cc1ccc(CNC(=O)c2cnc(N(C)C)nc2)cc1 | / | -42* | 2 | 1 | -1
C=CCNc1nc(Nc2ccc(-c3nc4ccccc4o3)cc2)nc(N2CCOCC2)n1 | 8 | -3 | 33* | 0 | 2
CCn1c(CNC(=O)c2ccc(OC)cc2)nnc1SCC(=O)Nc1ccc(OC)cc1 | / | -6 | -23 | 1 | 2
CC(O)CNc1nc2sc3c(c2c(=O)n1Cc1ccco1)CCCCC3 (centres undefined) | -6 | 7 | 5 | 34* | 1
COC(=O)c1sc2cccc(F)c2c1S(=O)(=O)N1CCN(c2ccc(F)cc2)CC1 | / | 6 | 5 | 2 | -1
COc1ccc(-c2cc(C(=O)Nc3c(C)nn(Cc4ccc(F)cc4)c3C)no2)cc1OC | / | -4 | 5 | 6 | -1
COc1ccc([C@]23Cc4cc(C#N)ccc4C(O2)c2c(c4ccc(OC)cc4oc2=O)O3)cc1 | / | 0 | / | 1 | -1
COc1ccc(CNC(=O)Cc2c(C)c3c(cc(C)c4c(C)coc43)oc2=O)cc1 | / | 4 | 6 | -1 | 3
O=C(c1ccc(CS(=O)c2ccccc2Cl)o1)N1CCN(c2cccc(Cl)c2)CC1 (centres undefined) | / | 10 | -19 | 3 | -2
CCCCN(C)Cc1c(C)[nH]c2ccccc2c1=O | 0 | -5 | -4 | 0 | -1
COc1cc(C=Nc2cccc(C)c2)c(O)c([N+](=O)[O-])c1 | -92* | 1 | -30 | 4 | -4
Cn1cccc1C(=O)NNC(=O)COc1ccccc1F | 8 | -47* | 8 | 0 | -7
COc1ccc(OC(=O)c2cn(-c3cccc(OC)c3)c(=O)c3ccccc23)cc1 | / | 13 | 8 | 2 | -4
COc1ccc(CNC(=O)COc2ccc(C(=O)c3ccc(F)cc3)cc2)cc1 | -6 | -30* | 10 | 10 | -1
COC(=O)c1c(C)nn(-c2ccc(F)cc2)c1-n1cccc1 | / | -4 | -7 | -1 | -2
COC(=O)c1ccc(CN2CCCC(CO)(Cc3ccc(F)cc3F)C2)cc1 (centres undefined) | -96* | 25 | -18 | -3 | -9
Cc1noc(/C=C/c2cccs2)c1S(=O)(=O)N1CCC(C(=O)NCc2ccccc2Cl)CC1 | / | -17 | 5 | 4 | 3
Cn1cnc(S(=O)(=O)N2CCCC(C(=O)Nc3ccc(OC(F)(F)F)cc3)C2)c1 (centres undefined) | / | 19 | 5 | 0 | 0
CCc1nnc2c3ccccc3nc(N3CCN(c4cc(C)ccc4C)CC3)n12 | / | 2 | 5 | 3 | 2
CC12CCC(=O)N1C(C(=O)NNC(=O)c1ccccc1Cl)CS2 (centres undefined) | -10 | -52* | -3 | 1 | -6
